# Test results taken from PubChem BioAssay.
# Unmarked numbers belong to inactive results. No rule for the calls is given here.
# Biological target: Pantothenate synthetase (Mycobacterium tuberculosis (strain ATCC 25618 / H37Rv)) (UniProt P9WIL5)
# Test: Recombinant Mtb pantothenate synthetase (PanC) inhibitors, coupled enzyme, confirmatory (AID 375);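 also: 0% = full reaction with vehicle and 100% = no enzyme background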
# Conditions: coupled enzyme assay; at 10 µM, active compounds read high
# Pantothenate synthetase (Mycobacterium tuberculosis (strain ATCC 25618 / H37Rv)), sequence (P9WIL5 whole entry, looked up): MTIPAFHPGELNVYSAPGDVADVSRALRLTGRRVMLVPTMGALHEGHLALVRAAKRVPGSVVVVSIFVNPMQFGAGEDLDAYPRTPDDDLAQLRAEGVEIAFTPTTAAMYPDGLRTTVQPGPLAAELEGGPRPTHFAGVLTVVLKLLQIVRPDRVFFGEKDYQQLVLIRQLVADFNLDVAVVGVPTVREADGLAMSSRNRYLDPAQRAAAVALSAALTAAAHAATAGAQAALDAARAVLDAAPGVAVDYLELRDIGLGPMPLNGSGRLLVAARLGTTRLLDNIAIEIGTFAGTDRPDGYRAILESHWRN
row,Compound,inhibition
1,CCCCN(C)C(=O)CS(=O)(=O)Cc1nc(-c2cccc(OC)c2)oc1C,0%
2,COC(=O)c1c(N)sc(C(=O)N2CCOCC2)c1C,0%
3,CC(C)OC(=O)C1C2C=CC3(CN(Cc4cccs4)C(=O)C13)O2 (configuration not stated),0%
4,COc1ccc(CNc2nc(NCc3ccc(OC)cc3)n(S(C)(=O)=O)n2)cc1,0%
5,CCCOc1ccccc1C1CC(=O)Nc2cc3c(cc21)OCCO3 (configuration not stated),2%
6,CC1CCN(C(=O)CSCC(=O)Nc2nc(-c3cccs3)cs2)CC1,0%
7,Cc1cnc(C(=O)Nc2ccccc2-n2cccc2)cn1,3%
8,Cc1nnc(SCC2=C(C(=O)O)N3C(=O)[C@@H](NC(=O)Cn4cnnn4)[C@H]3SC2)s1,0%
9,COc1ccccc1-n1c(=O)c2c3c(sc2n2c(SC(C)C)nnc12)CCC3,1%
10,CCOC(=O)c1[nH]c(=O)c2ccccc2c1O,0%
11,COC(=O)C(CC(C)C)NC(=O)CSc1nc(-c2ccccc2)c(C#N)c(=O)[nH]1 (configuration not stated),0%
12,COC(=O)c1[nH]c2ccccc2c1NC(=O)CN1CCC(C(N)=O)(N2CCCCC2)CC1,0%
13,CC(=O)c1c(OCC(=O)O)ccc2c(C)cc(=O)oc12,0%
14,COC(=O)c1sc(N)c(C(=O)OC)c1CSc1nc2sc3c(c2c(=O)n1C)CCC3,0%
15,COc1ccc(C2CNC(=O)C2)cc1OC1CCCC1 (configuration not stated),1%
16,c1ccc2c(c1)sc1nnnn12,12%
17,CCOC(=O)C(CC)(CCC(=O)O)c1csc(N)n1 (configuration not stated),0%
